In PubChem BioAssay (NCATS):
Records with an inconclusive call do not appear. Where a call stands in place of a potency, no number is given. Calls of active or inactive are those of the source. Unless noted, the call rests on the fitted dose curve; in most records, active means well fitted curve in the direction sought with a large enough effect; inconclusive means small, poorly fitted or top-dose-only effect, or another doubt; inactive means no such curve, though single readings can be large; an effect the other way counts as inactive or inconclusive.

Tests used:
[1] = molecular target: Voltage-gated inwardly rectifying potassium channel KCNH2 (Homo sapiens) (UniProt Q12809); assay: qHTS Assay for Small Molecule Inhibitors of the Human hERG Channel Activity (AID 588834); settings: U2OS BacMam hERG, FluxOR thallium flux fluorescence; series mostly up to 46.1 µM;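 further: lower thallium flux fluorescence means stronger hERG block; nearly all actives have a fitted effect of over 50% in size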; further: potency means the concentration at half of the fitted maximal effect
Sequence of Voltage-gated inwardly rectifying potassium channel KCNH2 (Homo sapiens) (Q12809 whole entry, looked up): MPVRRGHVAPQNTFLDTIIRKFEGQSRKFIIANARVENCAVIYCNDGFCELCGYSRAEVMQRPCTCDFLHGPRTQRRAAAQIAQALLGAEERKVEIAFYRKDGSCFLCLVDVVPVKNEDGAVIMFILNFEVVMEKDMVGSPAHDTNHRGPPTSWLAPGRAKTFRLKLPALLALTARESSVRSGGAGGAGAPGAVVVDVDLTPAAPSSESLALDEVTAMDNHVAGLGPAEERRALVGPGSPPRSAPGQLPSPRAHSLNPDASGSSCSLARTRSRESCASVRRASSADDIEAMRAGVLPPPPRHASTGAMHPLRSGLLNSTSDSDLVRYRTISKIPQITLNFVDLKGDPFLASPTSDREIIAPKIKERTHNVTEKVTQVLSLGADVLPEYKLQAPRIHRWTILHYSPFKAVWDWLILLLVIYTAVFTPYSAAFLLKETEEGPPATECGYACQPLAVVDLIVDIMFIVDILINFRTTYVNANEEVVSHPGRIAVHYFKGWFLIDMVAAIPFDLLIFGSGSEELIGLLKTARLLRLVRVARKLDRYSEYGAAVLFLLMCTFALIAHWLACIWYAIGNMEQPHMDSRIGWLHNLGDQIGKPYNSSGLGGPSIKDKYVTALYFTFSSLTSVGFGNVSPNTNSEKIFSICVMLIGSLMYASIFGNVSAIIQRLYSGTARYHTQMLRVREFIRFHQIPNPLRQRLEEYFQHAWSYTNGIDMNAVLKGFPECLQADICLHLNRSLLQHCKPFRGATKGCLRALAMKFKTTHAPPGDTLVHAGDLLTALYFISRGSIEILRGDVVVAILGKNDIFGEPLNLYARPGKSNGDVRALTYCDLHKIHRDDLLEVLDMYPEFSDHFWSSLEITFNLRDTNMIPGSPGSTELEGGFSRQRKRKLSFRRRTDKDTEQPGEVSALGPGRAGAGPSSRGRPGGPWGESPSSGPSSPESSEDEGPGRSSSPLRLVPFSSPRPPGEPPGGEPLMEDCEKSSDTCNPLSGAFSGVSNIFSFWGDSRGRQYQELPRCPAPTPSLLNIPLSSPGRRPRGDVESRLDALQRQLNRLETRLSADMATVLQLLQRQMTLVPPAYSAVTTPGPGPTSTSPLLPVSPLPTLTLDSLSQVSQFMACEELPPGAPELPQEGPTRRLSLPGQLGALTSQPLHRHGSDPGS
Procedure, shortened: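 Thallium serves as surrogate for K+ influx through BacMam-delivered hERG in U2OS cells. Compounds are added for about 10 minutes after dye loading; stimulation buffer then starts flux, monitored kinetically on FDSS.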

[2] = S16 Schwann cell viability assay (CellTiter-Glo assay) (AID 624031); settings: S16 rat Schwann cells viability, 24 h; series mostly up to 57.5 µM;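 further: native untransfected S16 rat Schwann cells; cellular ATP luminescence as a viability measure; nearly all actives have a fitted effect of over 70% in size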
Procedure, shortened: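 Parental S16 cells, 24 h compound, 37 °C. ATP-luminescence viability; DMSO = 0% activity, empty wells as reference; curves classified by fit quality and efficacy.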

[3] = S16 Schwann cell PMP22 intronic element firefly luciferase assay (AID 624032); settings: S16 rat Schwann cells, PMP22 element FLuc, 24 h; series mostly up to 57.5 µM; further: nearly all actives have a fitted effect of over 30% in size
Procedure, shortened: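 Rat S16 Schwann cells stably carrying firefly luciferase driven by a PMP22 intronic element, in 10% FBS, treated 24 h at 37 C. ONE-Glo luminescence normalized to PTC124 control and DMSO (0%); curves classed by r2, magnitude and activity.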

[4] = molecular target: Luciferin 4-monooxygenase (Photinus pyralis) (UniProt P08659); assay: Biochemical firefly luciferase enzyme assay for NPC (AID 624030);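 further: purified P. pyralis luciferase at 10 nM with luciferin and ATP substrate; nearly all actives have a fitted effect of over 70% in size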; settings: purified P. pyralis luciferase, luminescence, 5 min; series mostly up to 58.6 µM
Sequence of Luciferin 4-monooxygenase (Photinus pyralis) (P08659 whole entry, looked up): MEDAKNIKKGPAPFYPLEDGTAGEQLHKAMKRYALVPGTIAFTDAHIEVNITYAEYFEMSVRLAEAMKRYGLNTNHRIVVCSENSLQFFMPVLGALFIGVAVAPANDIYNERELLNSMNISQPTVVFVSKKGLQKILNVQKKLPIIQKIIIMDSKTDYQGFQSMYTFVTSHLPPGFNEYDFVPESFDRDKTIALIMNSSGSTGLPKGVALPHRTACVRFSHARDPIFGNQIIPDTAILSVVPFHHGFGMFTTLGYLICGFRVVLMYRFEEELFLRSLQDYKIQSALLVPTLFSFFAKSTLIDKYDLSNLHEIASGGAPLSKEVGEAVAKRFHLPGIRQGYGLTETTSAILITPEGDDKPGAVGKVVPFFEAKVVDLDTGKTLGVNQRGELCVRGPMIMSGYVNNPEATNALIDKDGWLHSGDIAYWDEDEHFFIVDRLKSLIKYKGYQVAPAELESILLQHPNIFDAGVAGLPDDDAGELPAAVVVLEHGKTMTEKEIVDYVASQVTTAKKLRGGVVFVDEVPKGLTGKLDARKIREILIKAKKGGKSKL
Procedure, shortened: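 Purified P. pyralis luciferase at 10 nM in 50 mM Tris Acetate (final), luminescence read within 5 minutes of enzyme addition to compounds. Activity normalised to PTC124 versus DMSO; concentration-response curves classed by r2, magnitude and activity.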

[5] = molecular target: Glutaminase kidney isoform, mitochondrial (Homo sapiens) (UniProt O94925); assay: qHTS for Inhibitors of Glutaminase (GLS): LOPAC Validation (AID 624146); settings: glutaminase enzyme activity inhibition; series mostly up to 46.1 µM;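 further: glutamate product detected by oxidase and peroxidase coupled Amplex red fluorescence gain; nearly all actives have a fitted effect of over 60% in size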
Sequence of Glutaminase kidney isoform, mitochondrial (Homo sapiens) (O94925 whole entry, looked up, canonical isoform): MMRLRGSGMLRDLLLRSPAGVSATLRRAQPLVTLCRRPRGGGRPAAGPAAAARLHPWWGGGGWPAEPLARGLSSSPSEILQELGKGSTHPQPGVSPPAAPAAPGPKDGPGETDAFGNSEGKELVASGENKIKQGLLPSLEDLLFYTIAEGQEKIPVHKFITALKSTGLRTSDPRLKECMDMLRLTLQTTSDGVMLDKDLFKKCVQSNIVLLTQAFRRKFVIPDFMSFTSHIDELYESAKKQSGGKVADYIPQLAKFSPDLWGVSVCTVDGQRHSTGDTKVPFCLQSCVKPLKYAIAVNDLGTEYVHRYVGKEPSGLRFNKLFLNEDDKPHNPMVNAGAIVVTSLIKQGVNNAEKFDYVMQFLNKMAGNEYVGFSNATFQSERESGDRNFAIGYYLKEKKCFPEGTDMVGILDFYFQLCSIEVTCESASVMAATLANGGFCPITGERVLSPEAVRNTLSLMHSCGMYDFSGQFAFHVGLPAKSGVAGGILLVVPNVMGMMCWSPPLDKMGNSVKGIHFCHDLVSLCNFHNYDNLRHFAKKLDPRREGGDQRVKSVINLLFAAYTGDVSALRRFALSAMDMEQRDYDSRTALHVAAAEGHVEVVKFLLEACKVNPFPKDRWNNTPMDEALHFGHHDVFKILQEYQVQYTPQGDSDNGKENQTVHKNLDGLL
Procedure, shortened: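 Read-out is an Amplex red fluorescence increase coupled through glutamate oxidase and HRP, measured before and after 30 min room-temperature incubation. hKGA is in 45 mM KH2PO4 (pH 8.2) with 0.02% Tween-20; glutamine added as 1mM solution.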

[6] = S16 Schwann cell PMP22 intronic element beta-lactamase assay (AID 624044; calls by dose curve; further: nearly all actives have a fitted effect of over 15% in size); settings: S16 rat Schwann cells, PMP22 element beta-lactamase FRET, 24 h; series mostly up to 38.3 µM
Procedure, shortened: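 Beta-lactamase reporter under a PMP22 intronic regulatory element in stable S16 rat Schwann cells; 24 h compound exposure. 460 nm blue signal normalized between DMSO (0%) and potassium clavulanate, with 535 nm FRET tracking viability; curves classed by r2 and response.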

Compound	Potency [1]	Potency [2]	Potency [3]	Potency [4]	Potency [5]	Potency [6]
O=C(O)c1ccccc1-c1ccc(C(F)(F)F)cc1	inactive	inactive	inactive			
CC(C)(C)NCC(O)COc1ccc(NC(=O)NC2CCCCC2)cc1 (stereo unspecified)	inactive	inactive	inactive			
C[C@](N)(Cc1ccc(O)cc1)C(=O)O	inactive	inactive		inactive	inactive	
C[C@H](N)[C@H](O)c1cccc(O)c1	inactive			inactive		inactive
COc1ccc2c(c1)C(=O)N(CCc1ccc(S(=O)(=O)NC(=O)NC3CCCCC3)cc1)C(=O)C2(C)C	inactive	inactive				inactive
Nc1cc(=O)[nH]c(N)n1	inactive			inactive	inactive	
O=S(=O)(O)c1cc(I)c(O)c2ncccc12	inactive	inactive	inactive			
CC(=O)OCC(=O)[C@@]1(O)CC[C@H]2[C@@H]3CCC4=CC(=O)CC[C@]4(C)[C@H]3C(=O)C[C@@]21C	inactive			inactive	inactive	
Oc1ccc(C(O)CNCCCCCCNCC(O)c2ccc(O)c(O)c2)cc1O (stereo unspecified)	inactive			inactive		inactive
CN1CCN(C2Cc3ccccc3Sc3ccc(Cl)cc32)CC1 (stereo unspecified)	1.12 µM (active)			inactive	inactive	inactive
N[C@@H](CSCCCO)C(=O)O	inactive	inactive				
O=C(CCCN1CCN(c2ccccn2)CC1)c1ccc(F)cc1	5.01 µM (active)	inactive				
O=C(O)c1ccccn1	inactive	inactive	inactive			inactive
CN1CCC[C@@H]1Cc1c[nH]c2ccc(CCS(=O)(=O)c3ccccc3)cc12	12.6 µM (active)		inactive	inactive		
Cc1cc(C(C#N)c2ccc(Cl)cc2)c(Cl)cc1NC(=O)c1cc(I)cc(I)c1O (stereo unspecified)	inactive	inactive				inactive
